Results filed as inconclusive are left out. Where a call stands in place of a potency, no number is given. Values without a mark were called inactive. Active and inactive are the calls of the source. The call rests on the fitted dose curve; in most records, active means well fitted inhibition curve with a large enough effect in the repeat runs; inconclusive means weak or mixed curves; inactive means no such curve, though single readings can be large or run the other way.
target: Cytochrome P450 2C9 (Homo sapiens) (UniProt P11712); assay: Cytochrome P450 Family 2 Subfamily C Member 9 (CYP2C9) small molecule antagonists: luciferase reporter qHTS assay (AID 1671198); details: P450-Glo CYP2C9 enzyme assay, luciferin luminescence; series mostly up to 115 µM; further: nearly all actives have a fitted effect of over 50% in size
Sequence (P11712 whole entry, looked up): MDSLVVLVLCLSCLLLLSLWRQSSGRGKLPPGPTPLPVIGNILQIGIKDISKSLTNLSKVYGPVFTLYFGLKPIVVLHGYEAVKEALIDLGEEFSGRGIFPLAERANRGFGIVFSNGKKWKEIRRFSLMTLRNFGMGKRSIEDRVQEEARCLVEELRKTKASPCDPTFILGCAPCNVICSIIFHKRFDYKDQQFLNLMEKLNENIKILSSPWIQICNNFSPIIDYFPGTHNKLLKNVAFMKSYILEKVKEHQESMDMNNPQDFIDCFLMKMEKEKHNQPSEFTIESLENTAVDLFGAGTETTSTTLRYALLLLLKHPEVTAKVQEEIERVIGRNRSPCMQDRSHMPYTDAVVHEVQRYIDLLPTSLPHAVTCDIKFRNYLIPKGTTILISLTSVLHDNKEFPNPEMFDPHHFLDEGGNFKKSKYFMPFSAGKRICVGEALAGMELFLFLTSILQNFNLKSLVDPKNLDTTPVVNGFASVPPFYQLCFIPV
Text: U.S. Tox21 Program National Center for Advancing Translational Sciences [NCATS] U.S. Environmental Protection Agency [EPA] National Institutes of Environmental Health Sciences [NIEHS] National Toxicology Program [NTP] U.S. Food and Drug Administration [FDA] Tox21 Assay Overview: Cytochrome P450 (CYP) enzymes are membrane-bound hemeproteins that play a key role in metabolism of drugs and xenobiotics. Evaluation of the effect of chemicals on CYP isozymes is useful to minimize the adverse drug reactions and toxicities in drug development process. Tox21 chemicals were tested for their effect on CYP enzyme activities by using P450-Glo (TM) screening systems (Promega Corporation, Madison, WI). These systems provide a luminescent method containing proluciferin substrates and are converted to luciferin products by CYP isozymes. The luciferin products formed are detected with a luciferin detection reagent, and the amount of light produced is proportional to CYP activity. P450-Glo (TM) CYP2C9 screening system (Catalog. No. V9790) was used to detect the compounds that interfere in CYP2C9 activity.
Tox21 Assay Protocol Summary: Two ul of enzyme-substrate mix was dispensed into medium binding white/solid 1536-well plates (Greiner Bio-One North America Inc., Monroe, NC) using a BioRaptr Flying Reagent Dispenser (FRD, Beckman Coulter, Brea, CA). […] The assay plates were incubated at room temperature for 10 min. Then 2 ul of NADPH regeneration solution was added to each well of the assay plates using an FRD and incubated at 37C for 1 h. The reaction was stopped by adding 4 ul of detection reagent using an FRD and after 20 min incubation at room temperature the luminescence signal was measured using a ViewLux plate reader (Perkin Elmer, Shelton, CT). Data were expressed as relative luminescence units.
Potency means the concentration at half of the fitted maximal effect.

Row | Compound | Potency | activity change, negative = inhibition
1 | Cc1ccc(C(C)NC(=O)[C@@H](NC(=O)OC(C)C)C(C)C)cc1 (stereo not given in full) | 31.6 µM (active) | 
2 | CC(C)c1ccc(C=O)cc1 | inactive | 
3 | c1ccc2c(CC3=NCCN3)cccc2c1 | inactive | 
4 | C=C(C)[C@@H]1CC=C(C)CC1 | inactive | 
5 | Cn1c(=O)c2[nH]c(Br)nc2n(C)c1=O | inactive | 
6 | CCCCCCC1(C)CCC(=O)O1 (stereo not given) | inactive | 
7 | CC(C)C1OCCN1CCOC(=O)NCCCCCCNC(=O)OCCN1CCOC1C(C)C (stereo not given) | inactive | 
8 | COc1cc(/C=C/C(N)=O)cc(OC)c1OC | inactive | 
9 | CCCCCCCCCCCCCCCCCC#N | inactive | 
10 | OC1OCCOC1O (stereo not given) | inactive | 
11 | C=C(C)c1cccc(C(C)(C)N=C=O)c1 | 15.9 µM (active) | 
12 | CCCCSCCCC | 63.3 µM (active) | 
13 | COC(=O)CCCCC(CCSS/C(CCO)=C(\C)N(C=O)Cc1cnc(C)nc1N)SC(C)=O (stereo not given) | inactive | 
14 | COC(=O)CCCCC(=O)O | inactive | 
15 | O=[N+]([O-])c1c(Cl)cc(Cl)cc1Cl | inactive | 
16 | [O]=[Mo](=[O])=[O] |  | -0.296% [at 23.6 µM]
17 | CO[C@@]1(NC(=O)Cc2cccs2)C(=O)N2C(C(=O)O)=C(COC(N)=O)CS[C@@H]21 | inactive | 
18 | CN(C)C(C)(C)CO | inactive | 
19 | CCOc1cccc(N)c1 | 7.93 µM (active) | 
20 | CC(C)(C)NC[C@H](O)COc1cccc2c1CCCC2=O | inactive | 

Row | Compound | Potency | activity change, negative = inhibition
21 | OC[C@H]1O[C@@H](O[C@@H]2[C@@H](CO)O[C@](O)(CO)[C@H]2O)[C@H](O)[C@@H](O)[C@H]1O | inactive | 
22 | CCCCCCCCCCCCCCC(=O)NC(CO)CCCCCCCCCCCCCC (stereo not given) | inactive | 
23 | CCC(C)C(=O)OCCc1ccccc1 (stereo not given) | inactive | 
24 | CC1=C(O)C(=O)C(C)O1 (stereo not given) | inactive | 
25 | CC1CC(=O)CC(C)(C)C1 (stereo not given) | inactive | 
26 | O=C(O)CSCC(=O)NC1CCSC1=O (stereo not given) | inactive | 
27 | COCCc1ccccn1 | inactive | 
28 | CCCCCC(C)O (stereo not given) | inactive | 
29 | CC(=O)OCC(=O)Nc1cc(C#N)cc(NC(=O)COC(C)=O)c1Cl | inactive | 
30 | OCC(O)CN1CCN(c2ccccc2)CC1 (stereo not given) | inactive | 
31 | O=C(CCCCC(=O)Nc1c(I)cc(I)c(C(=O)O)c1I)Nc1c(I)cc(I)c(C(=O)O)c1I | inactive | 
32 | CC(O)CC(C)O (stereo not given) | inactive | 
33 | C=CC(=O)OCC1CCCO1 (stereo not given) | inactive | 
34 | CCCCCCCCCCCCCBr | inactive | 
35 | Cc1c(Cl)cccc1Cl | inactive | 
36 | CC(=O)CC(=O)Nc1ccc(C)cc1C | 31.7 µM (active) | 
37 | CCC(C)C(C)=O (stereo not given) | inactive | 
38 | CC(C)Cn1cnc2c1c(=O)n(C)c(=O)n2C | inactive | 
39 | CCCCOCC(C)O (stereo not given) | inactive | 
40 | O=Cc1cc2ccccc2o1 | inactive | 

Source: PubChem BioAssay (Tox21)
